Sampled rows, rich in hits. Any-hit rate of the full collection: about 0.28%.
hcGAS inh: inhibitors of human cGAS; recombinant h-cGAS, ATP depletion, Kinase-Glo luminescence; inhibition, % at 12.5 µM; 0.081% of 290,000 active; AID 1259398;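 note: 0% = vehicle reaction and 100% = reaction without DNA for no activity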
NPYLR7 agonist: mosquito NPYLR7 agonism | HEK293T NPYLR7/Galpha15, GCaMP6s calcium fluorescence | activation, % at 10 µM | 0.15% of 270,000 active | AID 1259423; in the data active = activation above about 40%;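 note: 0% = vehicle and 100% = reference agonist at the receptor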
mcGAS inh: blocks mouse cGAS activity; recombinant cGAS, Kinase-Glo ATP depletion luminescence; inhibition, % at 12.5 µM; 0.15% of 160,000 active; AID 1259399;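 note: 0% = negative control wells and 100% = reference inhibitor with no enzyme activity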
Target sequence (Q8C6L5 whole entry, looked up): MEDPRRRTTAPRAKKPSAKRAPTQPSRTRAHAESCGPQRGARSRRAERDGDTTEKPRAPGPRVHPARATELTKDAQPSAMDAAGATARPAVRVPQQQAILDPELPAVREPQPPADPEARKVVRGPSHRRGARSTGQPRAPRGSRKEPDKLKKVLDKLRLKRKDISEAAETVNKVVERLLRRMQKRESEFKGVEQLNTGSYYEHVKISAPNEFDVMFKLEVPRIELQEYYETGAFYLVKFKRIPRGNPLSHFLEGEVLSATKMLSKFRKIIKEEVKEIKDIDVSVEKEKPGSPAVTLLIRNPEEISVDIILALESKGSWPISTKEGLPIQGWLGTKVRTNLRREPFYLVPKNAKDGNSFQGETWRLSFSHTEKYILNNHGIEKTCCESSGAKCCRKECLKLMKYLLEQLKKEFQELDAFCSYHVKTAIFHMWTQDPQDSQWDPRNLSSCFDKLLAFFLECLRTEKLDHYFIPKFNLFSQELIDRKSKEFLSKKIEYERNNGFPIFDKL
Active calls of the source: *; x = no result given; ! = not active in a repeat. Cut-off read from the data, not from the text of the source, unless noted: active = inhibition above about 40%; inactive = the rest.

SMILES | hcGAS inh | NPYLR7 agonist | mcGAS inh
CCn1c(O)c(C=Nc2c(C#N)c(C)c(C)n2C2CCCCC2)c(=O)n(CC)c1=S | -24 | 69* | -9
CC(C)N1C(=O)SC(=Cc2ccc(N3CCCCC3)o2)C1=O | -6 | 10 | -6
COCCCNc1nc2nonc2nc1N(C)Cc1ccc(F)cc1 | -3 | -6 | x
Cc1ccc(S(=O)(=O)N2CCCN(S(=O)(=O)c3ccccc3F)CC2)cc1 | -11 | 19 | -16
Nn1c(O)c(C2=c3cc([N+](=O)[O-])ccc3=NC2=O)sc1=S | -4 | 1 | x
COc1cc(/C=C2\SC(=S)N(c3cccc(C(=O)O)c3)C2=O)ccc1O | -11 | 52* | -5
Cc1ccc(-c2ccnc3c(C(=O)O)cnn23)o1 | -7 | 20 | x
O=c1c(-c2ccc(O)cc2)coc2cc(O)cc(O)c12 | -1 | 0 | -1
CCN(CC)c1ccc2cc(C(N)=O)c(=NCc3ccccc3)oc2c1 | 1 | -3 | x
CCOc1ccc(NC(=O)Cn2cnc3c(nnn3-c3ccccc3)c2=O)cc1 | -5 | 5 | x
Cc1oc(-c2ccccc2NS(=O)(=O)c2cccc(F)c2)nc1CNC(=O)CC(C)C | -5 | 5 | x
O=C(O[C@@H]1Cc2c(O)cc(O)cc2O[C@@H]1c1cc(O)c(O)c(O)c1-c1c([C@H]2Oc3cc(O)cc(O)c3C[C@H]2O)cc(O)c(O)c1O)c1cc(O)c(O)c(O)c1 | 54* | -6 | 37
COc1cc(/C=C2\C(=O)N(c3ccc(Cl)c(C(=O)O)c3)N=C2C)cc([N+](=O)[O-])c1O | -3 | 3 | 26
CN1C(=CP(=O)(N(C)C)N(C)C)C(C)(C)c2ccccc21 | 3 | 1 | x
COC(=O)CCC(=O)c1ccc(Br)s1 | -6 | -3 | -4
Cc1cccc(-n2c(SCc3ccc(C(=O)NC4CC4)cc3)nnc2-c2ccccc2Cl)c1 | 1 | -5 | 0
O=C(O)Cc1cc(I)c(Oc2cc(I)c(O)c(I)c2)c(I)c1 | 68* | x | 94*
O=C(CSc1nc(=O)n(Cc2ccco2)c2c1CCCC2)Nc1ccccc1 | -5 | -5 | -8
CCCc1[nH]n(-c2ccc(Cl)c(Cl)c2)c(=O)c1/C=C1\NC(=O)N(Cc2ccc(C)cc2)C1=O | -2 | 56* | -9
O=C1C(Cl)=C(N2CCOCC2)C(=O)N1c1ccccc1F | -5 | 8 | x
C=CCN1C(=O)C(Cc2ccc(OC)cc2)S/C1=N/N=C\c1cccs1 (stereo unspecified) | 1 | 88* | -5
CC(=O)c1ccc(-n2c(=O)c3ccccc3c3ccccc3c2=O)cc1 | -6 | 4 | x
O=c1nc(N2CCOCC2)nc(Nc2cccc(Br)c2)[nH]1 | 3 | 2 | x
Cc1cc(=O)[nH]c2n[nH]c(=S)n12 | 28 | -4 | x
CCOC(=O)Cc1c(C)nc2ncnn2c1N1CCN(Cc2c(F)cccc2Cl)CC1 | -6 | x | -7
SMILES | hcGAS inh | NPYLR7 agonist | mcGAS inh
O=C1c2cccc3c(NCCO)ccc(c23)C(=O)N1CCO | -4 | 107* | -3
CCCCC(=O)Nc1sc2c(c1-c1nc3ccccc3s1)CCN(C(C)=O)C2 | -1 | 3 | x
O=c1nc(SCc2ccc(Cl)cc2)c2c(n1CC1CCCO1)CCCC2 (stereo unspecified) | -6 | -4 | -9
Cc1nc2nc(-c3cc(Cl)ccc3O)cc(C(=O)O)c2[nH]1 | 9 | -2 | 51*
OC[C@H]1OC([S-])[C@H](O)[C@@H](O)[C@@H]1O.[Au+] (stereo partly specified) | 68* | -8 | 57*
Cc1cc(=O)n2[nH]cc(-c3ccc(F)cc3)c2n1 | -7 | -14 | x
COC(=O)C1=C(C)NC(C)=C(C(=O)OC)C1c1ccccc1[N+](=O)[O-] | 17 | 14 | 51*
COc1ccc(/C=C2\Oc3c(ccc4c3CN(CC3CCCO3)CO4)C2=O)cc1 (stereo unspecified) | -1 | 64* | -6
O=c1oc2c(CN3CCN(CCO)CC3)c(O)ccc2cc1-c1ccccc1 | -8 | 4 | -8
CCN(CC)c1ccc(/C=C2\SC(=S)N(CCS(=O)(=O)O)C2=O)cc1 | -17 | 137* | -8
CCCc1cc(C(=O)N(C)Cc2sccc2C)n(C)n1 | -3 | 12 | -13
Cc1nc2sccn2c(=O)c1NC(=O)C1CCCC1 | -10 | 8 | -7
COc1ccc(Cl)cc1Nc1nnc(-c2cc3c(ccc4ccccc43)oc2=O)s1 | -6 | 59* | -5
COc1ccc(/C=C2\Oc3c(ccc4c3CN(C3CCS(=O)(=O)C3)CO4)C2=O)cc1 (stereo unspecified) | -5 | 68* | -6
COc1ccc(C2SCCN2C(=O)c2cc3ccccc3oc2=O)cc1[N+](=O)[O-] (stereo unspecified) | -9 | 5 | x
O=C1C(=Cc2ccco2)Sc2ccccc21 | -5 | 8 | x
COc1ccc(C2c3sc(=O)[nH]c3SC3C(=O)NC(=O)C32)cc1 (stereo unspecified) | -9 | 6 | x
CCCCC(CC)CN=C(N)NC(N)=NCCCCCCN=C(N)NC(N)=NCC(CC)CCCC (stereo unspecified) | 4 | 46*! | -5
Cc1ccccc1Oc1cc(C(F)(F)F)nc(SCc2cccc(C#N)c2)n1 | 5 | 1 | 1
CC1CCCN(CC(=O)Nc2ccc(N3CCCC3)cc2)C1 (stereo unspecified) | -11 | 1 | x
O=C(Cn1ccn2nc(-c3ccccc3)cc2c1=O)Nc1ccccc1 | -7 | 25 | -11
